Reference: the supplement of paper PMC3334620
In all, about 33,000 sequences were measured (“E-score (-0.5 to 0.5)”: median about -0.04, highest 2% from about 0.36 on). The entries come from a sample that favours the highest values as a whole.

Target: T1, Hmlalpha2 (UniProt P0CY09)
T1 sequence: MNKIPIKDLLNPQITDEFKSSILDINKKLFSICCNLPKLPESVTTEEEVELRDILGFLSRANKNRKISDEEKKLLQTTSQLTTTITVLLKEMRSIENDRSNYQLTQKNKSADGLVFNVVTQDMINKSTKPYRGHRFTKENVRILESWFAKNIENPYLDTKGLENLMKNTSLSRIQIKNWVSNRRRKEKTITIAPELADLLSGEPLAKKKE
Experiment: PBM E-score (8-mer binding enrichment) (E-score (-0.5 to 0.5)); higher = stronger / more preferred TF binding
Details: protein concentration: 200 nM; construct: GST-full length
In short: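 Universal all-10-mer Agilent arrays, double-stranded by primer extension on fresh or once-stripped slides, were probed with about 100-200 nM GST-tagged yeast transcription factors made by PURExpress. Fluorescent anti-GST detected bound protein, and masliner normalised the scans. E-scores from the Universal PBM Analysis Suite were given to each ungapped eight-base word pooled with its reverse complement.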

In order of rising “PBM E-score” value:
1. CTGGGGGA  -0.422
2. CCGGACCG  -0.303
3. AAGTTCCC  -0.296
4. AGACGATC  -0.29
5. GCAAAACC  -0.272
6. CTATGCTC  -0.27
7. ATCTGTGG  -0.267
8. GAGGCAGA  -0.265
9. CCATCGCC  -0.261
10. AGGGGTTG  -0.253
11. ACCGGTCT  -0.25
12. GGCCGACA  -0.247
13. CGAAACTC  -0.242
14. AGGAAAGG  -0.238
15. CCGTTCCG  -0.225
16. GAATGCTC  -0.225
17. CTCTGCCA  -0.219
18. CATCGGTA  -0.217
19. ACCCTAAA  -0.212
20. CGTGGCTC  -0.209
21. GCTAAGGA  -0.195
22. GTGGCCCA  -0.191
23. AGTGCTCG  -0.187
24. CTCGCTAC  -0.181
25. ATCGGGGC  -0.175
26. AGCACTGC  -0.17
27. GAGTTCGC  -0.169
28. TCAGCGGA  -0.169
29. ACACCTAG  -0.163
30. AGGCCCGC  -0.162
31. GACCTCGC  -0.148
32. CTCCTATC  -0.139
33. TGATCAAA  -0.137
34. AGCGAGTC  -0.136
35. CGGTGGAC  -0.136
36. CAGATTTC  -0.132
37. CCATGCTC  -0.13
38. AGGCGATG  -0.128
39. GCCGAGCC  -0.127
40. ATCTCACC  -0.126
41. CCTAGGAA  -0.125
42. CTCTAGAC  -0.116
43. CCACGATA  -0.11
44. CCACATAG  -0.105
45. AGAGTGCA  -0.0981
46. CAGGGGCG  -0.0915
47. ATATAACC  -0.0903
48. ATATGCTG  -0.0833
49. ATTCCTGA  -0.0807
50. AGCGGTTC  -0.0786
51. TCGACAGA  -0.0778
52. ATCATGAA  -0.0623
53. CCAAAGAA  -0.0602
54. GAATAACC  -0.0464
55. AATCCGGT  -0.0356
56. CCAAGCGC  -0.0307
57. ACTTTAGA  -0.0293
58. AGATACAG  -0.0238
59. GCCACGAC  -0.0179
60. CTATAATA  -0.00916
61. CGTTACAG  -0.0046
62. AAAAAGAT  -0.00444
63. GCATGCTA  0.00271
64. GGCCATTA  0.0102
65. GATTGTGC  0.0144
66. CCGGCTGC  0.0149
67. CAATCCTG  0.0153
68. AGCATGAA  0.0173
69. TCACCGAA  0.0184
70. CAGACACA  0.035
71. AATCTCCA  0.042
72. CCATGCTA  0.0439
73. ACCATTGA  0.0496
74. ACGCTCCT  0.0508
75. AAACGATG  0.0541
76. ACGAGGAA  0.0596
77. ATTTAACC  0.0603
78. GAGATAAA  0.0648
79. AGACATAT  0.0652
80. TCATGCCA  0.0681
81. AAGACGAT  0.0721
82. AGTTACAG  0.0744
83. GGTATTAA  0.083
84. AAATCTTC  0.0872
85. TCATGCAA  0.107
86. ACAAGCGA  0.112
87. GTATAAGA  0.116
88. AACTTCAC  0.121
89. TACGCTGA  0.122
90. CAAAACAG  0.124
91. ACGCAAAC  0.125
92. CGACATAG  0.139
93. AGACATAA  0.143
94. CCATACAC  0.145
95. CGAATGCA  0.145
96. ATTCTTAA  0.148
97. GCACGATA  0.154
98. ACAAGTAC  0.165
99. GAATAATA  0.168
100. GTAGACGA  0.17
101. CCACGATC  0.172
102. CATGAGTC  0.175
103. AATACTCA  0.18
104. ATATAATA  0.199
105. GACATGAA  0.204
106. GTTTAATA  0.218
107. AAATGCTG  0.229
108. CACATGAA  0.237
109. CAATAACA  0.239
110. AGTATTAA  0.249
111. GCATACAC  0.256
112. ACATGGAG  0.262
113. ACATATAT  0.27
114. AGATACAA  0.276
115. GTATAAAA  0.282
116. ACACATAG  0.282
117. ACATGCGG  0.289
118. AAACATAG  0.291
119. ACATGCCT  0.3
120. AATACACC  0.307
121. ACATGCGC  0.308
122. GGTTACAC  0.314
123. AAATAACA  0.316
124. ACATGGAA  0.317
125. CGTTACAA  0.318
126. ATGAACAT  0.323
127. ACATACAA  0.325
128. AATACACT  0.326
129. CTACATAC  0.327
130. ACATGGGA  0.33
131. CTATAACA  0.335
132. ACATACAG  0.336
133. ACATGGGC  0.342
134. ATTTAACG  0.355
135. ACACGAAG  0.358
136. ACATGCAC  0.36
137. GTACATAC  0.362
138. CTTTAACA  0.363
139. ACACATAA  0.364
140. GTATAATA  0.368
141. ACATGCTG  0.377
142. GTATAACA  0.378
143. ACATGCTA  0.379
144. ACATGGGT  0.382
145. ATATAACA  0.384
146. CGTTACAC  0.385
147. ATACATAC  0.386
148. TAATAACA  0.387
149. ACATGCTC  0.388
150. AGATACAT  0.388
151. ACATGGAT  0.388
152. ACACGATG  0.388
153. GAATAACA  0.39
154. ATACATAA  0.392
155. ATACATAT  0.393
156. ACATGCCA  0.397
157. AACATGAA  0.397
158. ACATGCAA  0.398
159. ACATGCGT  0.399
160. ACATACAC  0.404
161. CTACATAG  0.406
162. GTTTAACA  0.41
163. TGTATTAA  0.413
164. ATACATAG  0.415
165. ACATACAT  0.421
166. AGTTACAC  0.426
167. ACACGATC  0.426
168. ATTTAACA  0.429
169. ACACGATA  0.433
170. TACATGAA  0.45
171. AATACACA  0.467
172. AATACACG  0.473
